Inconclusive results are not listed. Entries that show only a call come without a potency. Values without a mark were called inactive. Active and inactive are the calls of the source. Calls come from the whole dose curve; as a rule, active = well fitted cell-killing curve with a large enough effect; inconclusive = small, poorly fitted or top-dose-only effect, or effect the other way; inactive = no such curve, though single readings can be large or run the other way.
test: Viability qHTS for spleen associated tyrosine kinase inhibitor (SYKi) drug resistant MV4-11 cells (AID 1963824); settings: SYKi-resistant MV4-11 viability, CellTiter-Glo, 72 h; series mostly up to 45 µM; note: nearly all actives have a fitted effect of over 35% in size
Summary of the method: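 SYK-inhibitor-resistant MV4-11 AML cells were seeded at 500 per well onto compound and cultured 72 hours (37 °C, 5% CO2). CellTiter-Glo was then added, and after 10 min at room temperature, luminescence gave viability.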
Potency is the fitted concentration of half-maximal effect.

| Structure (SMILES) | Potency | viability, % of control |
| --- | --- | --- |
| C=C1C(=O)O[C@H]2C[C@@H](C)[C@@H]3CCC(=O)[C@@]3(C)C[C@H]12 | 2.59 µM (active) | – |
| CCCC(=O)Nc1cccc(NC(=O)c2ccccc2Br)c1 | inactive | – |
| CC(C)=CC/C=C(/C)[C@H]1CC[C@]2(C)[C@@H]1[C@H](O)CC1[C@@]3(C)CC[C@H](O)C(C)(C)[C@@H]3[C@@H](O[C@@H]3O[C@H](CO)[C@@H](O)[C@H](O)[C@H]3O[C@@H]3O[C@@H](C)[C@H](O)[C@@H](O)[C@H]3O)C[C@]12C (stereo not given in full) | inactive | – |
| OC1(CN2CCC(COc3noc4cccc(O[C@@H]5CCOC5)c34)CC2)CCOCC1 | inactive | – |
| CCC(C)(O)C(O)C(=O)OCc1ccc(O[C@@H]2O[C@H](CO)[C@@H](O)[C@H](O)[C@H]2O)c(OC)c1 (stereo not given in full) | inactive | – |
| CC(=O)O[C@@H]1CC[C@@]2(C)[C@H](CC[C@@H]3[C@@H]2C[C@H](OC(C)=O)[C@]2(C)[C@@H](C(C)=O)CC[C@@H]32)C1 | 8.2 µM (active) | – |
| O=C(O)C(O[C@@H]1O[C@H](CO[C@@H]2O[C@H](CO)[C@@H](O)[C@H](O)[C@H]2O)[C@@H](O)[C@H](O)[C@H]1O)c1ccccc1 (stereo not given in full) | inactive | – |
| C[C@@H]1CC2OC(=O)C3=C2C(CCC3O)[C@@]12C[C@@H](c1ccoc1)OC2=O (stereo not given in full) | inactive | – |
| CC(C)(O)c1ccc2c(c1)C(O)C[C@H]1[C@](C)(C(=O)O)CCC[C@]21C (stereo not given in full) | inactive | – |
| N#Cc1ccc2[nH]cc(CCCCN3CCN(c4ccc5oc(C(N)=O)cc5c4)CC3)c2c1 | 18.4 µM (active) | – |
| Cc1cc2nc(NCCCO)n(CC(=O)c3cc(C(C)(C)C)c(O)c(C(C)(C)C)c3)c2cc1C | 8.2 µM (active) | – |
| CC1(C)[C@@H](O)CC[C@]2(C)[C@H]3CC=C4[C@@H]5C[C@](C)(C(=O)O)CC[C@]5(C)CC[C@@]4(C)[C@]3(C)CC[C@@H]12 | inactive | – |
| C[C@@H]1O[C@@H](O[C@@H]2[C@@H](O)[C@H](O[C@H]3[C@H](O[C@H]4CC[C@@]5(C)C(CC[C@]6(C)C5CC=C5[C@@H]7CC(C)(C)CC[C@]7(C(=O)O[C@@H]7O[C@H](CO)[C@@H](O)[C@H](O)[C@H]7O)CC[C@]56C)C4(C)C)O[C@H](C(=O)O)[C@@H](O)[C@@H]3O)OC[C@H]2O)[C@H](O)[C@H](O)[C@H]1O (stereo not given in full) | – | 87.3% [at 9.25 µM] |
| C/C=C/C1=CC2=C(CO1)C(=O)C(C)(OC(=O)c1c(C)cc(O)cc1OC)C(O)C2 (stereo not given) | 5.08 µM (active) | – |
| O=C(NCc1nc2ccccc2c(=O)n1-c1ccc(F)cc1)Nc1ccc(Cl)c(C(F)(F)F)c1 | 20.6 µM (active) | – |
| O=C(O)Cc1nn(Cc2nc3cc(C(F)(F)F)ccc3s2)c(=O)c2nccnc12 | inactive | – |
| CC(=O)N[C@H](Cc1ccc2ccccc2c1)C(=O)N[C@H](Cc1ccc(Cl)cc1)C(=O)N[C@H](Cc1cccnc1)C(=O)N[C@@H](CO)C(=O)N[C@@H](Cc1ccc(O)cc1)C(=O)N[C@H](CCCNC(N)=O)C(=O)N[C@@H](CC(C)C)C(=O)N[C@@H](CCCN=C(N)N)C(=O)N1CCC[C@H]1C(=O)N[C@H](C)C(N)=O | inactive | – |
| O=C(c1ccc(-c2ccc(Cl)cc2)o1)N(Cc1ccccn1)c1ccc(N2CCNCC2)cc1 | 9.2 µM (active) | – |
| CC1(C)C2CCC(CO[C@@H]3O[C@H](CO[C@@H]4OC[C@](O)(CO)[C@H]4O)[C@@H](O)[C@H](O)[C@H]3O)C1C2 (stereo not given in full) | inactive | – |
| CC(=O)N[C@H]1[C@H](O[C@H]2CC[C@@]3(C)C(CC[C@]4(C)C3CC=C3C5CC(C)(C)CC[C@]5(C(=O)O)[C@H](O)C[C@]34C)C2(C)C)O[C@H](CO[C@@H]2OC[C@H](O)[C@H](O)[C@H]2O[C@@H]2OC[C@@H](O)[C@H](O)[C@H]2O)[C@@H](O)[C@@H]1O (stereo not given in full) | – | 113% [at 9.25 µM] |

| Structure (SMILES) | Potency | viability, % of control |
| --- | --- | --- |
| C=CC(=O)Nc1cc(Nc2ncc(Cl)c(-c3c[nH]c4ccccc34)n2)c(OC)cc1N(C)CCN(C)C | 0.0146 µM (active) | – |
| C=C1C(=O)O[C@@H]2[C@H]3C(C)=CC(=O)C3=C(C)[C@@H](OC(=O)/C(C)=C\C)[C@H](O)[C@@H]12 | 1.43 µM (active) | – |
| CC1(C)CC[C@]2(C(=O)O[C@@H]3O[C@H](CO[C@@H]4O[C@H](CO)[C@@H](O)[C@H](O)[C@H]4O)[C@@H](O)[C@H](O[C@@H]4O[C@H](CO)[C@@H](O)[C@H](O)[C@H]4O)[C@H]3O)[C@H](O)C[C@]3(C)C(=CCC4[C@@]5(C)CC[C@H](O[C@@H]6OC[C@@H](O)[C@H](O)[C@H]6O)[C@@](C)(C(=O)O)C5CC[C@]43C)[C@@H]2C1 (stereo not given in full) | – | 65.4% [at 9.25 µM] |
| NC(=O)[C@H](O[C@@H]1O[C@H](CO)[C@@H](O)[C@H](O)[C@H]1O)c1ccccc1 | inactive | – |
| CC(=O)C12OC(C)(C)OC1CC1C3CCC4=CC(=O)C=CC4(C)C3(F)C(O)CC12C (stereo not given) | inactive | – |
| NCCCC[C@H](NC(=O)[C@@H]1Cc2ccccc2CN1C(=O)CCC(=O)c1ccccc1)C(=O)NCC(c1ccccc1)c1ccccc1 | 13 µM (active) | – |
| O=C1NC2CCc3nc4ccccc4c(=O)n3C2=Nc2ccccc21 (stereo not given) | inactive | – |
| CC1OC(OC2CCC3(C)C(CCC4(C)C3CC=C3C5CC(C)(C)CCC5(C(=O)OC5OC(CO)C(O)C(O)C5O)CCC34C(=O)O)C2(C)C)C(O)C(O)C1O (stereo not given) | inactive | – |
| Nc1nc(NC2CC2)cc(-c2cccc(Cl)c2Cl)n1 | 7.31 µM (active) | – |
| CC1OC(OC2C(C)OC(OC3C(OC(=O)/C=C/c4ccc(O)cc4)C(CO)OC(OC4(COC(=O)/C=C/c5ccc(O)cc5)OC(CO)C(O)C4O)C3OC3OCC(O)(CO)C3O)C(O)C2O)C(O)C(O)C1O (stereo not given) | – | 112% [at 9.25 µM] |
| COc1cc(C(=O)OC[C@H]2O[C@H](O[C@@]3(CO)O[C@@H](CO)[C@H](O)[C@H]3O)[C@H](O)[C@@H](O)[C@@H]2O)ccc1O | inactive | – |
| CC1(C)S[C@@H]2[C@H](NC(=O)[C@H](N)c3ccc(O)cc3)C(=O)N2[C@H]1C(=O)O | inactive | – |
| CC(C)C(C(=O)N(C)C(C)C(N)=O)N(C)C(=O)C1CCCN1C(=O)/C=C/C=C/C(O)C(C)O (stereo not given) | inactive | – |
| C=C1OC2CC(C(=O)O)C=CC2NC1=O (stereo not given) | 2.91 µM (active) | – |
| COC(=O)C1=CO[C@@H](O[C@@H]2O[C@H](CO)[C@@H](O)[C@H](O)[C@H]2O)[C@@H]2[C@@H](CO)[C@@H](O)C(O)[C@H]12 (stereo not given in full) | inactive | – |
| C[C@H](NC(c1cccc2[nH]c(=O)c(=O)[nH]c12)P(=O)(O)O)c1ccc(Br)cc1 (stereo not given in full) | 14.6 µM (active) | – |
| CCOC(=O)C1=C(N)Oc2ccc(Cl)cc2C1C(C#N)C(=O)OCC (stereo not given) | inactive | – |
| CC/C=C\CCO[C@@H]1O[C@H](CO[C@@H]2OC[C@H](O)[C@H](O)[C@H]2O)[C@@H](O)[C@H](O)[C@H]1O | inactive | – |
| CCCCCCCCCCOCC(O)CN (stereo not given) | 26.6 µM (active) | – |
| CC(=O)c1c(C)cc(O[C@@H]2O[C@H](CO)[C@@H](O)[C@H](O)[C@H]2O)cc1O | inactive | – |

Reference: PubChem BioAssay (NCATS)
